# Source: PubChem (several laboratories)
# PAX8 inh HTS = inhibitors of PAX8-driven TPO luciferase reporter, primary screen, RMG-I cells, single concentration | SteadyGlo, 24 h | inhibition, % at 12.6 µM | actives 1.2% (n = 360,000);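 active = mean replicate inhibition at least 60% with every replicate also reaching 60%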;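 also: luciferase light reporting Pax8 driven TPO promoter activity; plate controls were median of neutral control wells for no effect and mitoxantrone controls for full effect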
# Mdm2-MdmX inh = inhibitors of human Mdm2-MdmX association, primary screen, cell-based, luminescence, split luciferase, SaOS-2, uHTS; Protein Mdm4 (Homo sapiens) + E3 ubiquitin-protein ligase Mdm2 (Homo sapiens), …; SaOS-2 split-luciferase Mdm2/MdmX complementation; inhibition, % at 8 µM; actives 3% (n = 330,000); AID 485346, 2010;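 active = inhibition of at least 50% at 8 µM in the primary screen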
# Beta cell apopt = inhibitors of cytokine-induced beta cell apoptosis, primary screen, luminescence. INS-1E cytokine-induced death, ATP luminescence, 48 h; percent of positive-control rescue, neutral wells zero. protection from apoptosis, % (concentration not given with the values). actives 0.8% (n = 300,000). AID 435005, 2010;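 active = Every replicate reaches about 75%, or at least half do and their mean reaches it too, limit read from the data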;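 also: 0% = cytokine-treated negative control wells and 100% = positive control rescue; higher means more ATP so stronger rescue from cytokine killing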
# Shn3 inh set2 = reduction of Shn3 3'UTR firefly luciferase signal, primary screen, Schnurri-3 inhibitor project, cell-based, Clone20 osteoblasts, set 2; Clone20 osteoblast Shn3 3'UTR firefly luciferase, 24 h; inhibition, % at 12.5 µM; actives 0.52% (n = 360,000);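 active = mean inhibition of at least 75% with every replicate also reaching 75%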;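 also: 0% = median of neutral control wells and 100% = pilot-screen positive control compound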
# Gli-Sufu block = Gli-Sufu pathway antagonists, primary screen, luciferase luminescence, Sufu-KO-LIGHT cells, uHTS | inhibition, % at 5 µM | actives 0.74% (n = 340,000) | Sufu-KO-LIGHT fibroblasts, Gli luciferase reporter luminescence;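 active = inhibition above about 55%, limit read from the data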;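 also: 0% = DMSO-treated cells and 100% = wells with medium but no cells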
# CSC inhib = cancer stem cell viability inhibitors, primary screen, luminescence; inhibition, % at 7.5 µM; actives 1.1% (n = 300,000); cancer stem cell-like cells viability; in the data active = inhibition above about 75%; tested in HMLE shEcad cells
# Mdm2-MdmX conf = Mdm2-MdmX complex disruptors, retested hits, confirmation, luminescence, single concentration. shares compounds with Mdm2-MdmX inh. Mdm2-MdmX binding, luminescent assay. inhibition, % at 8 µM. actives 55% (n = 10,000). AID 489028, 2010; in the data active = inhibition above about 40%
# Full FLuc ctr = full-length luciferase signal inhibition, confirmation, counter-screen for Mdm2/MdmX interaction inhibitor project, cell-based, single concentration, SaOS-2. SaOS-2 full-length luciferase counterscreen, luminescence. actives 77% (n = 6,200). shares compounds with Mdm2-MdmX inh. AID 504607, 2011. inhibition, % at 8 µM;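 active = mean inhibition at 8 µM reaching about 37%, which flags the compound as non-specific, limit read from the data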;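 also: p53-null SaOS-2 cells with luciferase driven by a doxycycline-inducible promoter; compound on cells about two nights before reading with doxycycline added after day one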
# Starred values were filed as active, the others as inactive; x = no result given; + = active, no number. This is a sample that favours compounds with a hit; in the whole collection about 4% have one here.
SMILES,PAX8 inh HTS,Mdm2-MdmX inh,Beta cell apopt,Shn3 inh set2,Gli-Sufu block,CSC inhib,Mdm2-MdmX conf,Full FLuc ctr
COc1cc(NC(=O)c2c(F)c(F)c(F)c(F)c2F)c(OC)cc1Cl,x,78*,4,17,4,-1,47*,53*
CO[C@@H](C(=O)N(C)C[C@H]1OCc2ccccc2-c2c(n(C)c3ccccc23)C(=O)N([C@@H](C)CO)C[C@@H]1C)c1ccccc1,11,x,x,x,x,x,x,x
Cc1cccc(C(=O)O/N=C(\N)c2ccc(Cl)cc2)c1,-85,51*,-1,-108,-92,-15,-13,x
COc1ccc(C(C)=O)cc1COC(=O)c1ccc(S(=O)(=O)N(C)C)cc1,5,12,-2,-5,4,-7,x,x
O=C(N[C@H]1CC[C@@H](CCNC(=O)C2CCOCC2)O[C@H]1CO)c1ccccn1,-4,x,x,x,x,x,x,x
Cc1ccc(S(=O)(=O)Oc2ccccc2/C=N/N=C(N)N)cc1,-11,29,4,19,10,0,x,x
COc1cccc(-c2nnc3sc(-c4ccc(C)cc4)nn23)c1,x,56*,6,x,x,15,60*,47*
CCCCN(C)CCCNC(=O)c1cn(CC)c2ccc(S(=O)(=O)N3CCc4ccccc4C3)cc2c1=O,17,54*,-1,-24,45,x,24,x
CC(NC(=O)CSc1nc2sc3c(c2c(=O)n1-c1ccccc1)CCCC3)c1ccccc1 (stereo not given),x,51*,x,12,14,x,23,x
C[C@@H]1CCCCO[C@H](CN(C)S(=O)(=O)c2cccs2)[C@@H](C)CN([C@H](C)CO)C(=O)c2cc(NC(=O)c3ccncc3)ccc2O1,-23,x,x,x,x,x,x,x
COc1ccc(S(=O)(=O)N(C)C[C@H]2OCCCC[C@@H](C)Oc3ccc(NC(=O)Nc4ccccc4)cc3C(=O)N([C@@H](C)CO)C[C@H]2C)cc1,22,x,x,x,x,x,x,x
CCCCC(=O)/C=C/n1c(=S)oc2ccccc21,-51,100*,10,-47,-18,16,33,x
CC(C)NC(=O)N[C@@H]1C=C[C@@H](CC(=O)O)O[C@@H]1CO,-11,x,x,x,x,x,x,x
CC12CNCC(C)(CN(C(c3ccccc3)c3ccccc3)C1)C2,x,96*,28,-55,2,39,47*,63*
C[C@@H]1CCCCO[C@H](CN(C)S(=O)(=O)c2cn(C)cn2)[C@@H](C)CN([C@@H](C)CO)C(=O)c2cc(NC(=O)Cc3ccccc3)ccc2O1,-13,x,x,x,x,x,x,x
CCCNC(=O)N1[C@H](CO)[C@H](c2ccc(C3=CCCC3)cc2)[C@@H]1CNC(=O)CC,18,x,x,x,x,x,x,x
CC(=O)N1CCCCN2[C@@H](CO)[C@H](c3ccc(-c4cccc(C)c4)cc3)[C@@H]2C1,-7,x,x,x,x,x,x,x
Cc1cc(/C=N/Nc2nc(N)ncc2[N+](=O)[O-])c(C)n1-c1ccccc1F,x,74*,0,x,x,4,84*,50*
CCOC(=O)/C=C/C(=O)Nc1ccc(S(=O)(=O)Nc2c(C)cc(C)cc2C)cc1,2,50*,-6,12,-4,44,28,x
COc1ccc(CNCc2cn(-c3cccc(F)c3)nc2-c2ccc(C)o2)cc1,-10,52*,0,-20,-24,-4,13,x
Cc1ccc(NS(=O)(=O)c2ccc(Cl)c(C(=O)Nc3ccccc3-c3nc4ccccc4[nH]3)c2)cc1C,11,61*,10,18,3,+,77*,51*
COc1ccccc1C(=O)N1C[C@@H]2[C@H](c3ccccc31)[C@@H](CO)N2CC1CCOCC1,1,x,x,x,x,x,x,x
